The entries come from a sample that favours hits as a whole.
Pf Dd2 inh: Plasmodium falciparum Dd2 growth inhibition; hit rate 4.3% among 120,000; P. falciparum Dd2 growth, SYBR Green, 72 h; AID 1347417; Potency, µM (doses to about 28.9 µM), actives largely listed as inhibitors; active = well fitted inhibition curve with a large enough effect; also: nearly all actives have a fitted effect of over 65% in size
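Readout: SYBR Green fluorescence, 485 nm excitation, 535 nm emission, after ~16 h lysis at 37C. Before that, Dd2-infected red cells (2.5% hematocrit) grew 72 h with compound, 29 uM top final concentration.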
Each line names hits and unclear results; the compound was inactive in the other large screens.

O=c1c2sc3ccccc3c2n(Cc2cccc(C(F)(F)F)c2)c(=O)n1Cc1ccccc1	none
Cc1ccc(S(=O)(=O)N2CCC(n3cnnc3C3CC3)CC2)cc1Cl	none
COc1ccc2[nH]c3c(c2c1)CCNC31CCN(C(=O)Cn2nc(C)cc2C)CC1	none
Cc1ccc(S(=O)(=O)N2CCC(OC3CCN(Cc4ccccc4)CC3)CC2)cc1C	Pf Dd2 inh 0.891µM
COCCN1C(=O)c2ccccc2C(C(=O)Nc2ccc3[nH]ccc3c2)C12CCCC2 (stereo not given)	Pf Dd2 inh 11.2µM
COc1ccc2[nH]c3c(c2c1)CCNC31CCN(C(=O)c2ccsc2)CC1	none
CN1CCN(C(=O)c2cccnc2)CC12CCC(=O)N(CC1CC1)CC2 (stereo not given)	none
COc1ccc(Cn2c(C(=O)O)c(CNCc3ccco3)c3ccc(C)cc32)cc1	none
Nc1c(C(=O)Nc2ccccc2)sc2nc3c(cc12)CN(Cc1ccccc1)CC3	none
CN1CC(=O)N(c2ccc(Cl)cc2)Cc2c(NCc3ccc(F)cc3)ncnc21	Pf Dd2 inh 7.94µM
COc1ccc(-c2cn3c(n2)sc2cc(C(=O)NCc4cccc(F)c4)ccc23)cc1	none
CCCCN(CCCC)CCNC(=O)c1cc(-c2cccnc2)nc2ccc(S(=O)(=O)N3CCC(C)CC3)cc12	none
Cc1ccc(-c2nnc3c4ccccc4c(-c4ccccc4)nn23)cc1	none
O=C(CSc1nc2c([nH]c3ccccc32)c(=O)n1-c1ccccc1)N1CCCCCC1	none
O=C(Cc1cccn1-c1ccc(Cl)cc1)NC1CCCC1	none
CCc1nc(-c2c3n(c(=O)n(CC(N)=O)c2=O)CCCCC3)no1	none
CCN(Cc1ccncc1)Cc1cn(-c2ccccc2)nn1	none
Cc1cnc(-c2cccnc2)n1CCN	none
N#Cc1cccc(C(=O)N2CCC(n3cc(-c4nc(C5CC5)no4)nn3)C2)c1 (stereo not given)	none
O=C1Nc2ccccc2CC12CCCN2Cc1cccnc1 (stereo not given)	none
COc1ccc(CCNC(=O)CCCn2c(=O)c3ccccc3n(CC(=O)Nc3cccc(C)c3)c2=O)cc1OC	Pf Dd2 inh 10µM
COCCNC(=O)N1CCc2n[nH]c(=O)n2CC1	none
Cc1cccc(C(=O)N2CCCC(n3cc(-c4nc(C(C)C)no4)nn3)C2)c1 (stereo not given)	none
O=C(N[C@@H]1CCOC[C@H]1OCCO)c1cc(-c2ccsc2)n[nH]1	none
CC1CCN(C(=O)CSc2nnc(-c3ccccc3Cl)o2)CC1	none
COCCCNC(=O)c1ccc(Cn2c(=O)c3ccccc3n(Cc3ccc(Cl)cc3)c2=O)cc1	none
FC(F)(F)c1ccc2nc([C@H]3CCN(CC4CC4)C3)[nH]c2c1	Pf Dd2 inh 12.6µM
O=C(CCc1ccc(=O)[nH]n1)N1CCC2(CCCNC2=O)C1 (stereo not given)	none
CCC(CC)NC(=O)C1CCCN(S(C)(=O)=O)CCC(=O)NCC1 (stereo not given)	none
COc1ccccc1N1CCCc2ncc(C(=O)N3CC[S+](=O)([O-])CC3)cc21	none
CN(C)CCNC(=O)Cn1nc(N2CCN(c3ccccc3)CC2)ccc1=O	none
CCC1=NS(=O)(=O)c2cc(NC(C)=O)ccc2N1CC(C)C	none
CN1CC(c2ccccc2)CC2(CCN(C(=O)CCCn3ccnc3)CC2)C1 (stereo not given)	Pf Dd2 inh 12.6µM
Cc1cc2ncc(C(=O)NCc3cccs3)cn2n1	none
COCc1nc(C2CCCN(C(=O)Cc3ccc(C)cc3)C2)no1 (stereo not given)	none
COc1ccc(C2C=C(c3ccc(Cl)cc3)Nc3nc(NC(=O)CCC(=O)O)nn32)cc1 (stereo not given)	none
CCOC(=O)c1c(NC(=O)COc2ccc(Br)cc2)sc(C(C)=O)c1C	none
Cc1ccccc1Nc1c(-c2ccc(N3CCOCC3)cc2)nc2ccc(Br)cn12	Pf Dd2 inh 8.91µM
COCCN1CCC(N2CCN(C(=O)C3CC3)CC2)C1=O (stereo not given)	none
Cc1ccc(S(=O)(=O)c2cn(CC(=O)Nc3cccc(Cl)c3)c3ccccc3c2=O)cc1	none
O=C(c1ccccn1)N1CCn2c(nn(-c3ccc(F)cc3F)c2=O)C1	none
O=C(c1nc(-c2ccc(F)cc2)c2ccccn12)N1CCOCC1	none
O=C(CN1CCCCCC1)N1CC(Oc2ccccc2-c2nc(C3CC3)no2)C1	Pf Dd2 inh 11µM
CC(=O)NCCC(=O)N1CCC2(CC1)CN(C(=O)Cc1ccc(O)cc1)CCO2	none
CCOCCCNC(=O)N1CCOc2ccc(CN(CC)CC)cc2C1	none
O=C(Nc1ccc(Cl)cc1)c1ccc(-n2cnnc2)cc1	none
CC1CCN(Cc2nnnn2CC(=O)N(Cc2ccncc2)CC2CCCO2)CC1 (stereo not given)	none
CCOc1ccc(-c2nc(C3CC(=O)N(c4ccc(F)cc4)C3)no2)cc1OCC (stereo not given)	none
CN(CC1CCCCC1)C1CCc2ccccc21 (stereo not given)	none
Cc1nc(CC2CCN(C(=O)c3ccsc3)CC2)n[nH]1	none
O=C(c1ccc(-c2ncc3cnc(-c4ccccc4)cn23)cc1)N1CCS(=O)(=O)CC1	none
Cc1ccc(C(=O)N2CCC(N3C(=O)C4(CCCC4)C3c3ccccc3)CC2)s1 (stereo not given)	none
Cc1ccc(C)c(N2CCN(C(=O)CCS(=O)(=O)c3cc(Br)cc4c3N(C(=O)C3CC3)CC4)CC2)c1	Pf Dd2 inh 11µM
CN1CCc2nc3sc(C(=O)c4ccc(F)cc4)c(N)c3cc2C1	none
COc1ccc(NC(=O)N2CCc3c(C(=O)N(C)C)cccc32)cc1	none
Cc1ccc(-n2ncc(C(=O)N3CCc4ccccc4C3)c2C2CCN(C(=O)OC(C)(C)C)CC2)cc1C	none
COc1cccc(N2CCN(C(=O)C3CC(=O)N(c4n[nH]c5cccc(F)c45)C3)CC2)c1 (stereo not given)	none
COc1ccc(CC(=O)N2CCc3cc(OC)c(OC)cc3C2COc2cc(C)cc(C)c2)cc1OC (stereo not given)	Pf Dd2 inh 3.98µM
COCCN1C(=O)c2ccccc2C(C(=O)Nc2nnc(C)s2)C12CCCCC2 (stereo not given)	none
C[S+](=O)([O-])c1ccc(-c2ccc3ncn(-c4ccc(F)cc4F)c(=O)c3n2)cc1	none
Cc1ccc(Cn2c3ccccc3c3cnn(CC(=O)Nc4cc(Cl)ccc4C)c(=O)c32)cc1	none
Cc1ccc(-n2ncc(C(=O)Nc3ccc(C)c(F)c3)c2C2CCN(C(=O)OC(C)(C)C)CC2)cc1C	none
Cc1oc(-c2ccc(Cl)cc2)nc1CN1CCCC(C(=O)NCc2ccc(Cl)cc2)C1 (stereo not given)	none
CCOC(=O)C1(Cc2cccc(C(F)(F)F)c2)CCN(Cc2cc(C(C)C)n[nH]2)CC1	Pf Dd2 inh 7.1µM
CCc1cc(=O)n(CC(=O)NCc2ccc(OC)cc2)c(N2CCOCC2)n1	none
CCC1Oc2ccc(NC(=O)Nc3cccc(OC)c3)cc2CN(Cc2ccc3c(c2)OCO3)C1=O (stereo not given)	none
CCNC(=O)CCc1c(C)nn(-c2cccc(C)c2)c1Oc1ccccc1C	none
O=C(c1cccnc1)N1CCC(OC2CCN(Cc3ccccc3)CC2)CC1	none
COc1ccc(CC(=O)N2CCC(c3n[nH]c(=O)n3-c3ccccc3)CC2)cc1	none
O=C(c1cnccn1)N1CCC(Oc2ccccc2-c2nc(-c3ccccc3)no2)C1 (stereo not given)	none
Cc1oc(-c2ccc(Cl)cc2)nc1CN1CCC(C(=O)NCCCN2CCN(c3cccc(Cl)c3)CC2)CC1	none
O=C(NC1CCCCC1)N1Cc2[nH]cnc2C[C@H]1c1nc(-c2ccc3ccccc3c2)no1	none
COc1ccccc1CNC(=O)CC1COCCN1C(=O)C1CCCCC1 (stereo not given)	none
CN1CCC(N2CCC(N3C(=O)C4(CCCCC4)C3c3ccncc3)CC2)CC1 (stereo not given)	none

High-throughput results from PubChem.
